According to the antibiotic and cytotoxicity screens of Wong et al. (2023):
The whole screen tested about 39,000 compounds, of which about 3,300 (8.5%) were called active. The sample holds actives, similar compounds and a random draw of the others, so the mix is not that of the screen.

System: HepG2
Assay: cytotoxicity call (relative viability < 0.9)
Settings: 10 µM

| SMILES | cytotoxicity call |
| --- | --- |
| Cl.N=C(N)NCCCC(N)C(=O)O (stereo not drawn) | inactive |
| COc1ccccc1OCC(O)COC(N)=O (stereo not drawn) | active |
| CC(C)(C)[S@](=O)N1Cc2cc(C(=O)N3CCc4ccccc4C3)nc(-c3cccc(-c4cccnc4)c3)c2[C@@H]1CCO | inactive |
| Cc1noc(C)c1NC(=O)Nc1ccc2c(c1)C(=O)N([C@H](C)CO)C[C@@H](C)[C@@H](CN(C)Cc1ccc(C(F)(F)F)cc1)OCCCC[C@@H](C)O2 | inactive |
| CC(CC(=O)C1OC1(C)C)C1C(=O)CC2(C)C3=CCC4C(C)(C)C(OC5OCC(O)C(O)C5O)CCC45CC35C(O)CC12C (stereo not drawn) | active |
| C[C@H](CO)N1C[C@H](C)[C@H](CN(C)S(=O)(=O)c2cn(C)cn2)Oc2ncc(C#Cc3ccccc3)cc2C1=O | inactive |
| Nc1nc(=O)c2ncn(COC(CO)CO)c2[nH]1 | inactive |
| CC(=O)N1CCC(C(=O)O)CC1 | inactive |
| C[C@@H]1CN([C@H](C)CO)C(=O)c2c(c3ccccc3n2C)-c2ccccc2CO[C@H]1CN(C)Cc1cccc(F)c1 | inactive |
| C[C@@H]1CN([C@H](C)CO)C(=O)Cc2cc(NC(=O)Nc3ccc4c(c3)OCO4)ccc2O[C@H]1CN(C)Cc1ccc(Cl)c(Cl)c1 | inactive |
| COc1ccc(CN(CCN(C)C)c2ccccn2)cc1.O=C(O)C=CC(=O)O | inactive |
| O=C(c1ccccc1Cl)n1c2ccccc2c2ccccc21 | active |
| C[C@H]1CN([C@@H](C)CO)C(=O)c2cccc(NS(=O)(=O)c3cn(C)cn3)c2O[C@@H]1CN(C)C(=O)Nc1ccc(F)cc1 | inactive |
| O=C(CN1CCOCC1)NCC[C@H]1CC[C@H](NC(=O)Nc2ccccc2)[C@@H](CO)O1 | inactive |
| COc1ccc2c3c([nH]c2c1)[C@H](CO)N(C[C@]13CCN(CC1)C(=O)c1ccccc1F)C(=O)Nc1ccccc1F | inactive |
| COc1cccc(NC(=O)N[C@H]2C=C[C@H](CC(=O)N3CCN(C)CC3)O[C@@H]2CO)c1 | inactive |
| O=C(C[C@@H]1CC[C@H]2[C@@H](COC[C@H](O)CN2Cc2ccccc2F)O1)N[C@@H]1CCN(Cc2ccccc2)C1 | inactive |
| CO[C@H](CN(C)C(=O)C1CCOCC1)[C@@H](C)CN(C(=O)Nc1ccc(C(F)(F)F)cc1)[C@H](C)CO | inactive |
| C[C@H](CO)N1C[C@H](C)[C@@H](CN(C)Cc2ccc3c(c2)OCO3)Oc2ccc(NC(=O)Nc3cccc4ccccc34)cc2C1=O | inactive |

| SMILES | cytotoxicity call |
| --- | --- |
| CCCCCCCCCCCCC[N+](C)(C)Cc1ccccc1.O.[Cl-] | active |
| C[C@@H]1CN([C@@H](C)CO)C(=O)c2cc(C#Cc3cccnc3)cnc2O[C@@H]1CN(C)S(=O)(=O)c1ccccc1F | inactive |
| Cc1noc(C)c1NC(=O)N(C)C[C@H]1Oc2ccc(NS(C)(=O)=O)cc2C(=O)N([C@@H](C)CO)C[C@H]1C | inactive |
| NCCCN1CCCN(CCCN)CC1 | inactive |
| Oc1cccc(O)c1O | inactive |
| O=C(N[C@@H](c1ccccc1)c1ccc2ccccc2n1)C1CCN(Cc2ccc(Cl)c(Cl)c2)CC1 | inactive |
| Cc1noc(C)c1NC(=O)Nc1cccc2c1O[C@@H](CN(C)S(=O)(=O)c1cn(C)cn1)[C@@H](C)CN([C@@H](C)CO)C2=O | inactive |
| CN(C)CCCNC(=O)C[C@H]1C=C[C@H](NS(=O)(=O)c2ccccc2)[C@H](CO)O1 | inactive |
| NC1(C#Cc2cncc(C(=O)N3CCOCC3)c2)CCCCC1 | inactive |
| C[C@@H]1CCCCO[C@H](CN(C)S(C)(=O)=O)[C@@H](C)CN([C@@H](C)CO)C(=O)c2cc(N(C)C)ccc2O1 | inactive |
| CC(=O)O[C@@H]1CC[C@@]2(C)[C@@H](CC[C@]3(C)[C@@H]2C(=O)C=C2[C@@H]4[C@@H](C)[C@H](C)CC[C@]4(C)CC[C@]23C)[C@@]1(C)C(=O)O | inactive |
| CCOC(=O)[C@H](C(C)=O)[C@H]1CCS(=O)(=O)C1 | inactive |
| O=C(C[C@@H]1CC=CCC[C@H](Cc2ccc(F)cc2)C(=O)OC[C@H](Cc2c[nH]c3ccccc23)NC1=O)N[C@H](CO)Cc1ccccc1 | active |
| C[C@H](CO)N1C[C@H](C)[C@@H](CN(C)Cc2ccncc2)Oc2c(NC(=O)c3ccncc3)cccc2C1=O | inactive |
| C[C@@H]1CN([C@@H](C)CO)C(=O)c2cc(NC(=O)Cc3ccccc3)ccc2O[C@@H](C)CCCCO[C@@H]1CN(C)C(=O)Nc1cccc2ccccc12 | active |
| CC(C)=CCc1c(O)cc2oc(C)cc(=O)c2c1O | inactive |
| Nc1ccccc1C(=O)N1CCOCC1 | inactive |
| C[C@@H]1CCCCO[C@@H](CN(C)C(=O)NC2CCCCC2)[C@H](C)CN([C@@H](C)CO)C(=O)c2cc(NC(=O)CCCCCC(=O)Nc3ccccc3N)ccc2O1 | inactive |
| O=C1CCOCCN1 | inactive |
